According to PubChem BioAssay (Tox21):
Unmarked numbers belong to inactive results. Inconclusive results are not listed. Entries that show only a call come without a potency. The source made the active and inactive calls. Calls follow the shape of the dose curve; as a rule, active = well fitted curve in the direction sought with a large enough effect in the repeat runs; inconclusive = weak or mixed curves; inactive = no such curve, though single readings can be large; an effect the other way counts as inactive or inconclusive.

Legend:
[1] = Human pregnane X receptor (PXR) small molecule agonists, qHTS cell viability counter screen (AID 1346977); also: nearly all actives have a fitted effect of over 50% in size
How it was run: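 PXR-Luc HepG2, 2,000 cells/well, 5% charcoal-stripped FBS; 5hr settle; cpd 24hr, 37C/5% CO2; CellTiter-Fluor at 23hr, read 1hr later (fluorescence).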

[2] = Caspase-3/7 induction in HepG2 cells by small molecules, qHTS assay (AID 1346978); also: nearly all actives have a fitted effect of over 15% in size
How it was run: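 Wild-type HepG2 cells (2,000/well) were settled 5 h at 37 C, 5% CO2, then exposed to compounds in DMSO for 17 h. Caspase-3/7 activity was read by luminescence 30 min after adding Caspase-Glo 3/7 reagent at room temperature.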

[3] = Caspase-3/7 induction in CHO-K1 cells by small molecules, qHTS cell viability counter screen (AID 1346979); also: nearly all actives have a fitted effect of over 35% in size
How it was run: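 Cells (CHO-K1, wild type) are plated at 1,500 per well and incubated 5hr. Test compounds in DMSO are then pinned in, followed by 16hr at 37C and 5% CO2. Viability is read by CellTiter-Fluor fluorescence after 1hr.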

[4] = Caspase-3/7 induction in CHO-K1 cells by small molecules, qHTS assay (AID 1346980); also: nearly all actives have a fitted effect of over 15% in size
How it was run: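 Wild-type cells were seeded at 1,500 per well and settled 5 hr at 37 C, 5% CO2, then exposed to DMSO-dissolved compounds for 17 hr. Caspase-Glo 3/7 reagent was added, and luminescence was read after 30min at room temperature.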

[5] = Caspase-3/7 induction in HepG2 cells by small molecules, qHTS cell viability counter screen (AID 1346981); also: series mostly up to about 92 µM; nearly all actives have a fitted effect of over 30% in size
How it was run: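 Viability determined by CellTiter-Fluor fluorescence in HepG2 wells also used for the luminescent Caspase-Glo 3/7 read. Compounds were present for 16 hr at 37 C, 5% CO2 before reagent addition.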

[6] = molecular target: Nuclear receptor subfamily 1 group I member 2 (Homo sapiens) (UniProt O75469); assay: Human pregnane X receptor (PXR) small molecule agonists, qHTS assay (AID 1346982); also: nearly all actives have a fitted effect of over 35% in size; also: potency is read from the fitted curve at half-maximal effect
How it was run: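 Compound-induced hPXR transactivation of a CYP3A4 luciferase reporter was scored in HepG2 PXR-Luc cells over 24 hr at 37 C, 5% CO2, by luminescence.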

[7] = molecular target: Nuclear receptor subfamily 1 group I member 2 (Rattus norvegicus) (UniProt Q9R1A7); assay: Rat pregnane X receptor (rPXR) activation by small molecules, qHTS assay (AID 1346983); conditions: rPXR luciferase reporter cells, One-Glo luminescence, 24 h; max activation: active compounds read high; also: nearly all actives have a fitted effect of over 20% in size
How it was run: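 Cell-based rPXR luciferase reporter assay, 2,000 cells per well, rested 5hr at 37 C before compound addition in DMSO, then 24 hr at 37 C. One-Glo reagent was added and luminescence read after 30 min at room temperature.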

[8] = molecular target: Nuclear receptor subfamily 1 group I member 2 (Homo sapiens) (UniProt O75469); assay: CYP3A4 induction through human pregnane X receptor (PXR) by small molecules, qHTS assay (AID 1346984); also: nearly all actives have a fitted effect of over 40% in size
How it was run: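 Readings come from a luciferase reporter: DPX-2 cells, which are HepG2 cotransfected with PXR and a CYP3A4-promoter construct, were exposed to test compounds for 24 h at 37C before One-Glo detection.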

[9] = molecular target: Nuclear receptor subfamily 1 group I member 2 (Homo sapiens) (UniProt O75469); assay: Human pregnane X receptor (PXR) activation by small molecules, qHTS assay (AID 1346985); also: nearly all actives have a fitted effect of over 40% in size; also: potency is read from the fitted curve at half-maximal effect
How it was run: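 DPX-2 cells (HepG2 co-transfected with a PXR response element and a CYP3A4-promoter luciferase construct) were seeded at 2,000 per well, rested 5 hr at 37C, then exposed to DMSO-dissolved compounds for 24 hr. Activation was read as luciferase luminescence.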

[10] = molecular target: Cytochrome P450 2D6 (Homo sapiens) (UniProt P10635); assay: Cytochrome P450 Family 2 Subfamily D Member 6 (CYP2D6) small molecule antagonists: luciferase reporter qHTS assay (AID 1671196); also: nearly all actives have a fitted effect of over 50% in size; also: potency is read from the fitted curve at half-maximal effect
How it was run: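 Each well received CYP2D6 with its proluciferin substrate and chemical, sat 10 min, then got NADPH regeneration solution for 1 h at room temperature. Luminescence in RLU served as the activity measure.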

Chain of Cytochrome P450 2D6 (Homo sapiens) (P10635 whole entry, looked up): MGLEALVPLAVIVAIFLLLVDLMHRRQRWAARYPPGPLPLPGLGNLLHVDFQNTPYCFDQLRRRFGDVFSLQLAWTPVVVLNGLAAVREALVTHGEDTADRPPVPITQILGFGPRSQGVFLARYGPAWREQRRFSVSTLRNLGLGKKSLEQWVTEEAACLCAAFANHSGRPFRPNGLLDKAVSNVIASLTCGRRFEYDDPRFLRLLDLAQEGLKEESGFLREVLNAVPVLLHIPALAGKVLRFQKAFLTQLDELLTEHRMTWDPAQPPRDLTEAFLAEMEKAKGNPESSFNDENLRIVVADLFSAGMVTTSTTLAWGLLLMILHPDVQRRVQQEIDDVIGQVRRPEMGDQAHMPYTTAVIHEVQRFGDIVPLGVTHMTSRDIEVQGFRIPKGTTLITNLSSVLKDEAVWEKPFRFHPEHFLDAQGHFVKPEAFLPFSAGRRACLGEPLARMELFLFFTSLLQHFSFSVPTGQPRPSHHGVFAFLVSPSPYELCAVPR
Chain of Nuclear receptor subfamily 1 group I member 2 (Homo sapiens) (O75469 whole entry, looked up): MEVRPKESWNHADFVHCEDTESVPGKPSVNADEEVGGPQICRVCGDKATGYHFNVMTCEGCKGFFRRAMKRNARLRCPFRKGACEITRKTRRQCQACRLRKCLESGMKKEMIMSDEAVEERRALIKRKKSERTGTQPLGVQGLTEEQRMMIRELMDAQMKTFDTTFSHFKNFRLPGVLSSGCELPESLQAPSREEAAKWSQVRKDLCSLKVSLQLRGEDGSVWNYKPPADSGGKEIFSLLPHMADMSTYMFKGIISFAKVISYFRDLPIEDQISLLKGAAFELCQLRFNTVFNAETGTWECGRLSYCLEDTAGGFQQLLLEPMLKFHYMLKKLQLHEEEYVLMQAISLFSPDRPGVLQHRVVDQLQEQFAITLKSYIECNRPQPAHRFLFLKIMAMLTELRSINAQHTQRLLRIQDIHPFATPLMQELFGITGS
Chain of Nuclear receptor subfamily 1 group I member 2 (Rattus norvegicus) (Q9R1A7 whole entry, looked up): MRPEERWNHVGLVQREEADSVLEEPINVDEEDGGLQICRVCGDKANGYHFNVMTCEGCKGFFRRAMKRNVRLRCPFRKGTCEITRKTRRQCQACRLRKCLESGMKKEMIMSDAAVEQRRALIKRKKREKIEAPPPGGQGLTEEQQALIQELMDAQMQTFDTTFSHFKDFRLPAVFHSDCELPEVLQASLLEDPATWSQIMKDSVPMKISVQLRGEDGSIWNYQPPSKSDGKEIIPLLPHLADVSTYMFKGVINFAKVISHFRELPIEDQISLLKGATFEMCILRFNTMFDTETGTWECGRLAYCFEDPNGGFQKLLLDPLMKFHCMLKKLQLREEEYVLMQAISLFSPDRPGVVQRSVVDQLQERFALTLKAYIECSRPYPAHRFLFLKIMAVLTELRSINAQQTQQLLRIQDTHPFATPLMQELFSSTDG

CCCOCC(C)OCC(C)O (stereo not given)
Potency [1]: inactive
outcome [2]: inactive
Potency [3]: inactive
outcome [4]: inactive
outcome [5]: inactive

CCN(CC)C(=O)c1ccc(O)c(OC)c1
Potency [1]: inactive
outcome [2]: inactive
Potency [3]: inactive
outcome [4]: inactive
outcome [5]: inactive
Potency [6]: inactive
max activation [7]: -5.72%
Potency [8]: inactive
Potency [9]: inactive
Potency [10]: inactive

COC(=O)[C@H]1[C@H]2C[C@@H]3c4[nH]c5cc(OC)ccc5c4CCN3C[C@H]2C[C@@H](OC(=O)COc2ccc(OC)cc2)[C@@H]1OC
Potency [1]: inactive
outcome [2]: inactive
Potency [3]: inactive
outcome [4]: inactive
outcome [5]: inactive
Potency [6]: inactive
max activation [7]: -1.88%
Potency [8]: inactive
Potency [9]: 10 µM (active)
Potency [10]: 17.4 µM (active)

CO[Si](CCCNCCC[Si](OC)(OC)OC)(OC)OC
Potency [1]: inactive
outcome [2]: inactive
Potency [3]: inactive
outcome [4]: inactive
outcome [5]: inactive
Potency [6]: inactive
Potency [10]: inactive

CC(=O)OC(C)(C)C
Potency [1]: inactive
outcome [2]: inactive
Potency [3]: inactive
outcome [4]: inactive
outcome [5]: inactive
Potency [6]: inactive

Cc1cc(C)c(NC(=O)CN(CC(=O)O)CC(=O)O)c(C)c1Br
Potency [1]: inactive
outcome [2]: inactive
Potency [3]: inactive
outcome [4]: inactive
outcome [5]: inactive
Potency [6]: inactive
max activation [7]: -1.5%
Potency [8]: inactive
Potency [9]: inactive
Potency [10]: inactive

CCn1cc(C(=O)O)c(=O)c2cc(F)c(N3CCN(C)CC3)cc21
activity change, negative = cytotoxicity [1]: 4.23% [at 19 µM]
caspase activation [2]: -0.273% [at 19 µM]
activity change, negative = cytotoxicity [3]: 6.37% [at 19 µM]
caspase-3/7 activation [4]: 0.47% [at 19 µM]
activity change, negative = cytotoxicity [5]: 0.0199% [at 19 µM]
activation [6]: -5.92% [at 19 µM]
max activation [7]: -0.517%
Potency [9]: inactive

CC1(C)SC(C)(C)SC(C)(C)S1
Potency [1]: inactive
outcome [2]: inactive
Potency [3]: inactive
outcome [4]: inactive
outcome [5]: inactive
Potency [6]: inactive
Potency [10]: inactive

Nc1nc(F)nc2c1ncn2[C@@H]1O[C@H](CO)[C@@H](O)[C@@H]1O
Potency [1]: inactive
outcome [2]: inactive
Potency [3]: inactive
outcome [4]: inactive
outcome [5]: inactive
Potency [6]: inactive
max activation [7]: -2.35%
Potency [8]: inactive
Potency [9]: inactive
Potency [10]: 34.7 µM (active)

Cc1ccccc1Br
Potency [1]: inactive
outcome [2]: inactive
Potency [3]: inactive
outcome [4]: inactive
outcome [5]: inactive
Potency [6]: inactive

COC(C(=O)O)c1ccccc1 (stereo not given)
Potency [1]: inactive
outcome [2]: inactive
Potency [3]: inactive
outcome [4]: inactive
outcome [5]: inactive
Potency [6]: inactive

NS(=O)(=O)c1cc2c(cc1C(F)(F)F)NC(Cc1ccccc1)NS2(=O)=O (stereo not given)
Potency [1]: inactive
outcome [2]: inactive
Potency [3]: inactive
outcome [4]: inactive
outcome [5]: inactive
Potency [6]: inactive
max activation [7]: -1.57%
Potency [8]: inactive
Potency [9]: inactive

CC(C)(C)N(CCO)CCO
Potency [1]: inactive
outcome [2]: inactive
Potency [3]: inactive
outcome [4]: inactive
outcome [5]: inactive
Potency [6]: 63.1 µM (active)
Potency [10]: inactive

CC(=O)O[C@H](CC(=O)[O-])C[N+](C)(C)C
Potency [1]: inactive
outcome [2]: inactive
Potency [3]: inactive
outcome [4]: inactive
outcome [5]: inactive

COc1cc(O)cc(O)c1
Potency [1]: inactive
outcome [2]: inactive
Potency [3]: inactive
outcome [4]: inactive
outcome [5]: inactive
Potency [6]: inactive
max activation [7]: -1.94%
Potency [8]: inactive
Potency [9]: inactive
Potency [10]: inactive

COc1cc(C)cc(O)c1
Potency [1]: inactive
outcome [2]: inactive
Potency [3]: inactive
outcome [4]: inactive
outcome [5]: inactive
Potency [6]: inactive
Potency [10]: inactive

O=C(O)/C=C/c1ccc(/C=C/C(=O)O)cc1
Potency [1]: inactive
outcome [2]: inactive
Potency [3]: inactive
outcome [4]: inactive
outcome [5]: inactive
Potency [6]: inactive

CN(C)CCOC(c1ccc(Cl)cc1)c1ccccn1 (stereo not given)
Potency [1]: inactive
outcome [2]: inactive
Potency [3]: inactive
outcome [4]: inactive
outcome [5]: inactive
Potency [6]: inactive
max activation [7]: -0.352%
Potency [8]: inactive
Potency [10]: 13.8 µM (active)

CCCCCN(CCCCC)C(=O)C(CCC(=O)O)NC(=O)c1ccc(Cl)c(Cl)c1 (stereo not given)
Potency [1]: inactive
outcome [2]: inactive
Potency [3]: inactive
outcome [4]: inactive
outcome [5]: inactive
Potency [6]: inactive

CC(C)[C@H](N)C(=O)OCCOCn1cnc2c(=O)[nH]c(N)nc21
Potency [1]: inactive
outcome [2]: inactive
Potency [3]: inactive
outcome [4]: inactive
outcome [5]: inactive
Potency [6]: inactive
max activation [7]: -4.04%
Potency [8]: inactive
Potency [9]: inactive
Potency [10]: inactive

C[N+](C)(C)CC[N+]1(C)Cc2c(Cl)c(Cl)c(Cl)c(Cl)c2C1
Potency [1]: inactive
outcome [2]: inactive
Potency [3]: inactive
outcome [4]: inactive
outcome [5]: inactive
Potency [6]: inactive
max activation [7]: -3.39%
Potency [8]: inactive
Potency [9]: inactive
Potency [10]: 1.55 µM (active)

CCOC(=O)Cn1c(=O)sc2cccc(Cl)c21
Potency [1]: inactive
outcome [2]: inactive
Potency [3]: inactive
outcome [4]: inactive
outcome [5]: inactive
Potency [6]: 27.3 µM (active)

C[C@H](O)C(=O)Nc1c(I)c(C(=O)NC(CO)CO)c(I)c(C(=O)NC(CO)CO)c1I
Potency [1]: inactive
outcome [2]: inactive
Potency [3]: inactive
outcome [4]: inactive
outcome [5]: inactive
Potency [6]: inactive
Potency [8]: inactive
Potency [9]: inactive
Potency [10]: inactive

CCC(C(=O)NC(N)=O)c1ccccc1 (stereo not given)
Potency [1]: inactive
outcome [2]: inactive
Potency [3]: inactive
outcome [4]: inactive
outcome [5]: inactive
Potency [6]: inactive
max activation [7]: -2.91%
Potency [8]: inactive
Potency [9]: inactive
Potency [10]: inactive

c1ccc(CCCc2ccccn2)cc1
Potency [1]: inactive
outcome [2]: inactive
Potency [3]: inactive
outcome [4]: inactive
outcome [5]: inactive
Potency [6]: 34.4 µM (active)

C[C@H]1O[C@@H](n2cc(F)c(=O)[nH]c2=O)[C@H](O)[C@@H]1O
Potency [1]: inactive
outcome [2]: inactive
Potency [3]: inactive
outcome [4]: inactive
outcome [5]: inactive
Potency [6]: inactive
max activation [7]: -1.26%
Potency [8]: inactive
Potency [9]: inactive
Potency [10]: inactive
